The source of these data is publication PMC7862700, “An all-to-all approach to the identification of sequence-specific readers for epigenetic DNA modifications on cytosine”.

What all share (assay): DAPPL (digital affinity profiling via proximity ligation, sequencing); 10 mM Tris-HCl pH 7.5, 50 mM NaCl, 1 mM DTT, 4% glycerol, room temperature, 30 min; GST-TFs on glutathione beads, 16-mer random dsDNA library, 0.1% formaldehyde crosslink after washing; high values mean tight binding
Test [1] deals with T1, FEV (Homo sapiens, UniProt Q99581 1-238).
T1 sequence: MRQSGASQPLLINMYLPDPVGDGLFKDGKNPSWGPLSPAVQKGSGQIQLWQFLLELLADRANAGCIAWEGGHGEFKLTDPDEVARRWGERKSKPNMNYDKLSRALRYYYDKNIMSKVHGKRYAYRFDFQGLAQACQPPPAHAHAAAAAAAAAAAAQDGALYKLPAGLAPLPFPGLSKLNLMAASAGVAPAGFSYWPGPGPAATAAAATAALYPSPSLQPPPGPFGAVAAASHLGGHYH
The conditions noted are these: protein: recombinant; tags: N-terminal GST; dsDNA, one strand shown. The gist of the method:
(§1)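 Binding signal is given per hexamer as its read frequency for a factor divided by its frequency in the tag-only sample. GST-fused human transcription factors were expressed in yeast, captured on glutathione beads, barcoded with DNA and pooled with that sample, then incubated with 200 nmole of a 16-mer random double-stranded DNA library in Tris/NaCl/DTT/glycerol buffer for 30 min at room temperature. The pools were then washed, crosslinked, proximity-ligated, amplified by PCR and sequenced on an Illumina NextSeq500.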

Test [2] concerns the target ETV5 (Homo sapiens, UniProt P41161 1-510). The conditions noted are these: protein: recombinant; tags: N-terminal GST; dsDNA, one strand shown. The gist of the method:
as §1

In test [3] the target is HSF1 (Homo sapiens, UniProt Q00613 1-529). The conditions noted are these: protein: recombinant; tags: N-terminal GST; chain copies: 3; dsDNA, one strand shown. In outline: as §1
The target of test [4] is T2, SPIC (Homo sapiens, UniProt Q8N5J4 1-248).
T2 sequence: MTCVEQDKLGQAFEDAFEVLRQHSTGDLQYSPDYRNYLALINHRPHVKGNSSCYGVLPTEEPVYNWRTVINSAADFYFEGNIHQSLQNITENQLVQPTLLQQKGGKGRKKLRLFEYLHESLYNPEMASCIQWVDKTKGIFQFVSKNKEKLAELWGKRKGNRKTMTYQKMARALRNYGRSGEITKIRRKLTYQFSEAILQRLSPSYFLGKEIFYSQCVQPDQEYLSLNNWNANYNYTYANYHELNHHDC
The note with it: protein: recombinant; tags: N-terminal GST; dsDNA, one strand shown. In outline: as §1

Test [5] addresses ELF4 (Homo sapiens, UniProt Q99607 1-663). The conditions noted are these: protein: recombinant; tags: N-terminal GST; dsDNA, one strand shown. The gist of the method:
as §1

Test [6] addresses T3, ELK4 (Homo sapiens, UniProt P28324-2 1-405).
T3 sequence: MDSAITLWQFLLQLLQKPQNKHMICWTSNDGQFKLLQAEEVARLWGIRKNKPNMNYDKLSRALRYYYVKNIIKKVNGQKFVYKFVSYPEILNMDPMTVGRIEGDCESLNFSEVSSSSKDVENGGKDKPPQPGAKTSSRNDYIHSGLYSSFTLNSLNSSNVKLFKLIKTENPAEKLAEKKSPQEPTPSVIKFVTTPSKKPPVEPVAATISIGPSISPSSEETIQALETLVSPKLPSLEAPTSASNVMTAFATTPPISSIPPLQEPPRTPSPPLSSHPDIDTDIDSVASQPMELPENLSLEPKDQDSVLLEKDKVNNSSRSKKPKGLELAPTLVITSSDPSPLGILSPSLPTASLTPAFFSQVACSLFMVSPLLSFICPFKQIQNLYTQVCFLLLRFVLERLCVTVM
The note with it: protein: recombinant; tags: N-terminal GST; dsDNA, one strand shown. In outline:
as §1

For test [7], the target named is T4, ETV2 (Homo sapiens, UniProt O00321 1-342).
T4 sequence: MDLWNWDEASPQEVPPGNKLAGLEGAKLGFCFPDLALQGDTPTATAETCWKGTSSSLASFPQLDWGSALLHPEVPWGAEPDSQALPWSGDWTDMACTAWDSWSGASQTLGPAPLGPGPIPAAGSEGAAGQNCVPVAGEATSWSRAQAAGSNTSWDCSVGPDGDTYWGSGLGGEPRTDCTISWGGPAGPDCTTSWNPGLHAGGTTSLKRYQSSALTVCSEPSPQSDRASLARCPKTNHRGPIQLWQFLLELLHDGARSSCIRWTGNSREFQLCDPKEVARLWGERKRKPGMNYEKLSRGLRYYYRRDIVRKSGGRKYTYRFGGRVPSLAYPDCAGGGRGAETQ
The note with it: protein: recombinant; tags: N-terminal GST; dsDNA, one strand shown. In outline: as §1

Test [8] addresses T5, ELF3 (Homo sapiens, UniProt P78545 1-371).
T5 sequence: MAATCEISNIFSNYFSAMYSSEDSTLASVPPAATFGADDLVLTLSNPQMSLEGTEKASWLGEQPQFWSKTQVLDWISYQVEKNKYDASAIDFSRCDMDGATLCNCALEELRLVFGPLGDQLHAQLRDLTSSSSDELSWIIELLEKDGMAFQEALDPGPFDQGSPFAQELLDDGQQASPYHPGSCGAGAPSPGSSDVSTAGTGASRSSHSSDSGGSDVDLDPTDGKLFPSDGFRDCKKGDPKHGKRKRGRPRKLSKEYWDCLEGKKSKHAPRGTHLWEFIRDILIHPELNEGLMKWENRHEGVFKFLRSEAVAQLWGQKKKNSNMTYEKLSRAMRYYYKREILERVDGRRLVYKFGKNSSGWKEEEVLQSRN
The conditions noted are these: protein: recombinant; tags: N-terminal GST; dsDNA, one strand shown. In outline:
as §1

Test [9] addresses CRX (Homo sapiens, UniProt O43186 1-299). The conditions noted are these: protein: recombinant; tags: N-terminal GST; dsDNA, one strand shown. The gist of the method: as §1
Test [10] addresses ETV1 (Homo sapiens, UniProt P50549 1-477). The conditions noted are these: protein: recombinant; tags: N-terminal GST; dsDNA, one strand shown. In outline: as §1
Test [11] concerns the target T6, ERF (Homo sapiens, UniProt P50548 1-548).
T6 sequence: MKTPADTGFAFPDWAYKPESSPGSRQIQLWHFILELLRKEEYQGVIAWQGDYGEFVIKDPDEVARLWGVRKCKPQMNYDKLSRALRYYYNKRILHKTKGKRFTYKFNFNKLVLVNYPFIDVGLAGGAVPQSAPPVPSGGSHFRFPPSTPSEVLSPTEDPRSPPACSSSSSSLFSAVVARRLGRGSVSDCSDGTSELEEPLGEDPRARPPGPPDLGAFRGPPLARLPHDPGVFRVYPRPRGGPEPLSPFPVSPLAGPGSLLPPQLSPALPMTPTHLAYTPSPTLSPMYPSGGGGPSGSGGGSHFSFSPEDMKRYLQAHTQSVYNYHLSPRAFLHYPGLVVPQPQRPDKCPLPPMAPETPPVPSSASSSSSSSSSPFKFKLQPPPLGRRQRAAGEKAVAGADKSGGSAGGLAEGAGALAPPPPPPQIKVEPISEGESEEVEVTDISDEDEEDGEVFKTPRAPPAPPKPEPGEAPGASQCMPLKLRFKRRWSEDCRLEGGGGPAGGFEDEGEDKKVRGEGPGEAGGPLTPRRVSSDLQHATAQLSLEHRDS
The conditions noted are these: protein: recombinant; tags: N-terminal GST; dsDNA, one strand shown. The gist of the method:
as §1

The target of test [12] is T7, ETV3L (Homo sapiens, UniProt Q6ZN32 1-361).
T7 sequence: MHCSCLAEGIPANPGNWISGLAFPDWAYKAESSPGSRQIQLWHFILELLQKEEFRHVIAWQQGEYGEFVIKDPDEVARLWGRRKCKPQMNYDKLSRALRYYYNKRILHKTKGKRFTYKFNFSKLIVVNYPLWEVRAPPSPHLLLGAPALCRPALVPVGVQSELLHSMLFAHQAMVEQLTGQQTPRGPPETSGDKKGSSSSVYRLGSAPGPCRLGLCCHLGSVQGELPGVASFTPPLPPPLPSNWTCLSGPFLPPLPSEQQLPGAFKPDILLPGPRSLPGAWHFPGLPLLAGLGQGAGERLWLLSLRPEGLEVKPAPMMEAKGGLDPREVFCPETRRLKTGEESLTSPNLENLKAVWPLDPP
The conditions noted are these: protein: recombinant; tags: N-terminal GST; dsDNA, one strand shown. In outline: as §1

Test [13] deals with T8, ETS2 (Homo sapiens, UniProt P15036 1-469).
T8 sequence: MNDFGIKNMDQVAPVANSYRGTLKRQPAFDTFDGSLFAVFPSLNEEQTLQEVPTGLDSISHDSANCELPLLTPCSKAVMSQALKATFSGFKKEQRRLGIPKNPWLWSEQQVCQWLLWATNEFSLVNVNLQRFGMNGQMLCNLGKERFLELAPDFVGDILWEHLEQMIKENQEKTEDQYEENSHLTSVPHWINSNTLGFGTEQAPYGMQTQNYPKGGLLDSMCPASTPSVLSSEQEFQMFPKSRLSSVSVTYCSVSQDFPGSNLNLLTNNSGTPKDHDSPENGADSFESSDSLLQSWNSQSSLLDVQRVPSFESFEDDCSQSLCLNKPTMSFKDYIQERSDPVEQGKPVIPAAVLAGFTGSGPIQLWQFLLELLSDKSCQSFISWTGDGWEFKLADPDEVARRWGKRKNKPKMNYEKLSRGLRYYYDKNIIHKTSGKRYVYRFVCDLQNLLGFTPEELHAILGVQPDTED
The conditions noted are these: protein: recombinant; tags: N-terminal GST; dsDNA, one strand shown. In outline:
as §1

Test [14] deals with T9, SPDEF (Homo sapiens, UniProt O95238 1-335).
T9 sequence: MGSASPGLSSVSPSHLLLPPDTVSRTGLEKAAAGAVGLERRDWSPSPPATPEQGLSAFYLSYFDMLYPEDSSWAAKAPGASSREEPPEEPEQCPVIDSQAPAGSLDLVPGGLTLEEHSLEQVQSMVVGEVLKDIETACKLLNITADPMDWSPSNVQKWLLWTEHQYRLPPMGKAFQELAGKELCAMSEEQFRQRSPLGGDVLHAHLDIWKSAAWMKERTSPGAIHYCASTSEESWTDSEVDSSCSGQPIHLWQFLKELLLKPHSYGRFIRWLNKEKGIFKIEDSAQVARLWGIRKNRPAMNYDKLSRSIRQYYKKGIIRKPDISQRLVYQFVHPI
The note with it: protein: recombinant; tags: N-terminal GST; dsDNA, one strand shown. In outline:
as §1

Test [15] has as its target T10, ETV7 (Homo sapiens, UniProt Q9Y603 1-341).
T10 sequence: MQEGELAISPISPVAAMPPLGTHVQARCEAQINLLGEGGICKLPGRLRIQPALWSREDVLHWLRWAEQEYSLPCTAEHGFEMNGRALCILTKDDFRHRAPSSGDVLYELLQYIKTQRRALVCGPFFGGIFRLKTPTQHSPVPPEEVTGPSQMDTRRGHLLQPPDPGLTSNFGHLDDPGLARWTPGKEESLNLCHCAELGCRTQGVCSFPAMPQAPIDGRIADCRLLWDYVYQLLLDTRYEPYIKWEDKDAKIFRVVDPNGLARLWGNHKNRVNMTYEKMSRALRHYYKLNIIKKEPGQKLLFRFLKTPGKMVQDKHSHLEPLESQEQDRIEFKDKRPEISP
The conditions noted are these: protein: recombinant; tags: N-terminal GST; dsDNA, one strand shown. The gist of the method: as §1

For test [16], the target named is T11, ELF5 (Homo sapiens, UniProt Q9UKW6-2 1-255).
T11 sequence: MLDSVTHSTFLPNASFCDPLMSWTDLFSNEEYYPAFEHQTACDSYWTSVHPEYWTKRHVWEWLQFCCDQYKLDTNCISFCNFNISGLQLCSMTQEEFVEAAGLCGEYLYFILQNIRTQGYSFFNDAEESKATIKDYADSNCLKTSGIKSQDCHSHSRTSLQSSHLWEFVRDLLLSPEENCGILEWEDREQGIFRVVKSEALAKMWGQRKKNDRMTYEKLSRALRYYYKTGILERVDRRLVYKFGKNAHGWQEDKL
The conditions noted are these: protein: recombinant; tags: N-terminal GST; dsDNA, one strand shown. In outline:
as §1

Test [17] concerns the target T12, ETV3 (Homo sapiens, UniProt P41162-2 1-143).
T12 sequence: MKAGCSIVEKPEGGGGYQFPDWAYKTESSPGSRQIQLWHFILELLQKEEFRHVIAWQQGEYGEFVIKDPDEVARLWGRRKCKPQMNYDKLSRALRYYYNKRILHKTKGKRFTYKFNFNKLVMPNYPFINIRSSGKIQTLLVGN
The conditions noted are these: protein: recombinant; tags: N-terminal GST; dsDNA, one strand shown. In outline: as §1

Test [18] concerns the target ETV6 (Homo sapiens, UniProt P41212 1-452). The conditions noted are these: protein: recombinant; tags: N-terminal GST; dsDNA, one strand shown. The gist of the method: as §1

Chain of CRX (O43186 whole entry): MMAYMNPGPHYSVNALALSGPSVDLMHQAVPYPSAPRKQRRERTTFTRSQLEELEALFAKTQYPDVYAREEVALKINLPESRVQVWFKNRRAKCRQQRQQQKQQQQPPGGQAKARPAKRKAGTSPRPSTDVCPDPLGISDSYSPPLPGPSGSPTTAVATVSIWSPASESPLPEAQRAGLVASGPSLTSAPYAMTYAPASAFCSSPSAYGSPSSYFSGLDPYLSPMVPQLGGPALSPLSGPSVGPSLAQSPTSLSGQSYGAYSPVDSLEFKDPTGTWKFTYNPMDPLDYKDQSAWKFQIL
Chain of ETV1 (P50549 whole entry): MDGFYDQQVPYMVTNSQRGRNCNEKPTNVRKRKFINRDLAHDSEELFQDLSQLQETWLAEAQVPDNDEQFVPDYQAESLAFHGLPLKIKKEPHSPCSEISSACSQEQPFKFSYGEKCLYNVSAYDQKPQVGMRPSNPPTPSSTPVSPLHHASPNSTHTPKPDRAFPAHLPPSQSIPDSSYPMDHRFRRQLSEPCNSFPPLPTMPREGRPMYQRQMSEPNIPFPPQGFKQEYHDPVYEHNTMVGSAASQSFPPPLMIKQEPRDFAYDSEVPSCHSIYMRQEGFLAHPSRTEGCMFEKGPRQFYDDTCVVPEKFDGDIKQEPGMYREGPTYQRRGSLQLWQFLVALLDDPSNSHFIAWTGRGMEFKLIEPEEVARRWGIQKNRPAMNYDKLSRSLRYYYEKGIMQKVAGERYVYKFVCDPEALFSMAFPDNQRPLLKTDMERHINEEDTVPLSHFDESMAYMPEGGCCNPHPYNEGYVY
Chain of ETV5 (P41161 whole entry): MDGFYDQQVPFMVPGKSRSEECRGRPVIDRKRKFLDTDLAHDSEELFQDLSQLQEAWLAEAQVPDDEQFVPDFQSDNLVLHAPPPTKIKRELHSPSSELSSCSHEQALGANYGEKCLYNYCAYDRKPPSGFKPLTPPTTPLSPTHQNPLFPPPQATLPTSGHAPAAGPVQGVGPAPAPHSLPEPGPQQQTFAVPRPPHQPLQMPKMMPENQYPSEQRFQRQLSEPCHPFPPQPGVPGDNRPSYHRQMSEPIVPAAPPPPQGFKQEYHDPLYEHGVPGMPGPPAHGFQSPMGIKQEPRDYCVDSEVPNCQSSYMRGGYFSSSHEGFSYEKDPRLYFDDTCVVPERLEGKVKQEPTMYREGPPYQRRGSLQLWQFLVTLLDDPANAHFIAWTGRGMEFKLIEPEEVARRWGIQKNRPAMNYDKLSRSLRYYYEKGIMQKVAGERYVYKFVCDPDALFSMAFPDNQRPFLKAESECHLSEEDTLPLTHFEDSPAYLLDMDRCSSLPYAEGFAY
Chain of ELF4 (Q99607 whole entry): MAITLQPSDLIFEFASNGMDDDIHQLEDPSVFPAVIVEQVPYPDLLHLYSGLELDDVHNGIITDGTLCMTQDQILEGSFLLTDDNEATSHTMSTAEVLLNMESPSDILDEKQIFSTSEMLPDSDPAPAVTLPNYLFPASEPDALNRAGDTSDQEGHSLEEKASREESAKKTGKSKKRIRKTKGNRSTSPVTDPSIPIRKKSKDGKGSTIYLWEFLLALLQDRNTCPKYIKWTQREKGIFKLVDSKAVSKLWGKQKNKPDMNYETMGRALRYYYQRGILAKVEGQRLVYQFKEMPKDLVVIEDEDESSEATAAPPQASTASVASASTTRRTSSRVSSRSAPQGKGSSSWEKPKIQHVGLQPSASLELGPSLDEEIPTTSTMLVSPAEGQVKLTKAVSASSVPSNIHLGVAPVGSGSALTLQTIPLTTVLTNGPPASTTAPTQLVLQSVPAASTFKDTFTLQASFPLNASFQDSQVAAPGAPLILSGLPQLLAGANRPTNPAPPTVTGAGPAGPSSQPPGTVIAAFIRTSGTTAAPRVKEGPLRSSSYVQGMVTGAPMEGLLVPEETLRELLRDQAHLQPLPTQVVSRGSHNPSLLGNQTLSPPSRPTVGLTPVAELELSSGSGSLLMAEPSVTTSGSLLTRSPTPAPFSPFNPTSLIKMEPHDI
Chain of ETV6 (P41212 whole entry): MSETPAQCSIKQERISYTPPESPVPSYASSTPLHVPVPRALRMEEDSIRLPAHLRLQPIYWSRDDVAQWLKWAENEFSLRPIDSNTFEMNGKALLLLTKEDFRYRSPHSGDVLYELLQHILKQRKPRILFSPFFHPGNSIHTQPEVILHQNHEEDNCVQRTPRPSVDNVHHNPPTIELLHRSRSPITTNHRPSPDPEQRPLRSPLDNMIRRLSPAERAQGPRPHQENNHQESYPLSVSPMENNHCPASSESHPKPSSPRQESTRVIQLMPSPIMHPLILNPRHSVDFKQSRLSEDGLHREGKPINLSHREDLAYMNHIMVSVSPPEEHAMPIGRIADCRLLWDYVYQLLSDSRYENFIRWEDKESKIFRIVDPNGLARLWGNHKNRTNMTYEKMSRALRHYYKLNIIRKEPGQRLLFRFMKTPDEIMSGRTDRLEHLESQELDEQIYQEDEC
Chain of HSF1 (Q00613 whole entry): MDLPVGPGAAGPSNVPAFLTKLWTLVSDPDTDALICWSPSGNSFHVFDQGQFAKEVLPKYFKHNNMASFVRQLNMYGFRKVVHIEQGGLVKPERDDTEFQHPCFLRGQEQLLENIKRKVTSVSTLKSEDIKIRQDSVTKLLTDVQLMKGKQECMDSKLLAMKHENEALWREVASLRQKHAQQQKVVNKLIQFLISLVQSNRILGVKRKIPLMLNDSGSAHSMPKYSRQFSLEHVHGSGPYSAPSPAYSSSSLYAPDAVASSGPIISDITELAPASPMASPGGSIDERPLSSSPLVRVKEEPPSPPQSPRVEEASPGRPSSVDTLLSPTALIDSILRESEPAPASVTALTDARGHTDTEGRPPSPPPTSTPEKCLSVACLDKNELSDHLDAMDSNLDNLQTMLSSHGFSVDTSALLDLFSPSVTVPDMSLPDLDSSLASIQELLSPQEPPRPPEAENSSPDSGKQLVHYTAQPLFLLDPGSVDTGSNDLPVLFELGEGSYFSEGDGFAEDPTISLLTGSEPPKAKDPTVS

As to CCATTT, the binding signal in [1] is 1.5 fold enrichment (6-mer frequency, TF over GST control); in [2], 1.47 fold enrichment (6-mer frequency, TF over GST control); in test [3], 1.01 fold enrichment (6-mer frequency, TF over GST control); in [4], 1.42 fold enrichment (6-mer frequency, TF over GST control); in [5] it was 1.32 fold enrichment (6-mer frequency, TF over GST control); in test [6], 1.41 fold enrichment (6-mer frequency, TF over GST control). Further, the binding signal was 1.38 fold enrichment (6-mer frequency, TF over GST control) in test [7]; 1.28 fold enrichment (6-mer frequency, TF over GST control) in test [8]; 1.01 fold enrichment (6-mer frequency, TF over GST control) in [9]; 1.36 fold enrichment (6-mer frequency, TF over GST control) in test [10]; 1.32 fold enrichment (6-mer frequency, TF over GST control) in test [11]; 1.25 fold enrichment (6-mer frequency, TF over GST control) in test [12]. In addition, the binding signal is 1.41 fold enrichment (6-mer frequency, TF over GST control) in [13]; 1.21 fold enrichment (6-mer frequency, TF over GST control) in test [14]; 1.24 fold enrichment (6-mer frequency, TF over GST control) in test [15]; 1.31 fold enrichment (6-mer frequency, TF over GST control) in test [16]; 1.34 fold enrichment (6-mer frequency, TF over GST control) in [17]; 1.34 fold enrichment (6-mer frequency, TF over GST control) in [18].
